In PubChem BioAssay (Tox21):
Several values for one entry are separate records, joined by “and”; a condition that tells them apart may be missing. Equal values may be shown once. Inconclusive results are not listed. Where a call stands in place of a potency, no number is given. A structure can be active in one record and inactive in another. Activity calls are given as the source filed them. Unless noted, calls follow the shape of the dose curve; as a rule, active = well fitted curve in the direction sought with a large enough effect in the repeat runs; inconclusive = weak or mixed curves; inactive = no such curve, though single readings can be large; an effect the other way counts as inactive or inconclusive.

Key:
[1] = qHTS assay to identify small molecule antagonists of the estrogen receptor alpha (ER-alpha) signaling pathway using the BG1 cell line in the presence of 0.1 nM 17-beta-estradiol - cell viability counter screen (AID 1259241); settings: VM7Luc4E2 (BG1) viability, CellTiter-Fluor protease, 22 h, 0.1 nM estradiol agonist added; series mostly up to 92.4 µM; also: nearly all actives have a fitted effect of over 40% in size; also: potency is read from the fitted curve at half-maximal effect
Procedure, shortened: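 Following 5 days in phenol red-free medium with charcoal-stripped serum, VM7Luc4E2 cells received test compounds alongside 0.1 nM 17beta-estradiol (final) at 37C for 22 hr. Live cells were then quantified via protease-substrate fluorescence.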

[2] = qHTS assay to identify small molecule antagonists of the androgen receptor (AR) signaling pathway using the MDA cell line in the presence of 0.5 nM R1881 - cell viability counter screen (AID 1259242); settings: MDA-kb2 viability, CellTiter-Fluor protease fluorescence, 16 h; series mostly up to 92.4 µM; also: nearly all actives have a fitted effect of over 45% in size; also: potency is read from the fitted curve at half-maximal effect
Procedure, shortened: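 qHTS format. MDA-kb2 (MMTV-luc, AR/GR responsive) + cpd + 0.5 nM R1881 final, 16 hr 37C/0% CO2 → CellTiter-Fluor 30 min → fluorescence intensity.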

[3] = qHTS assay to identify small molecule HDAC inhibitors (AID 1259364); settings: HCT-116 HDAC-Glo I/II luminescence, 2 h; series mostly up to 92.4 µM; also: potency is read from the fitted curve at half-maximal effect;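 also: wild-type HCT-116 cells with endogenous class I/II HDAC activity; nearly all actives have a fitted effect of over 45% in size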
Procedure, shortened: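 Quantitative high-throughput format: overnight-seeded HCT-116 cells got compounds for 2 hr at 37C; HDAC-Glo I/II reagent added, 30 min RT, luminescence measured.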

[4] = qHTS assay to identify small molecule agonists of the sonic hedgehog signaling (Shh) pathway - cell viability counter screen (AID 1259366); settings: NIH/3T3 Gli1-Luc viability, CellTiter-Fluor, 24 h; series mostly up to 92.4 µM; also: nearly all actives have a fitted effect of over 50% in size; also: potency is read from the fitted curve at half-maximal effect
Procedure, shortened: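 Compounds in DMSO were pin-transferred onto 3T3 Gli1-Luc cells that had settled 4hr; plates then stood 24hr at 37C and 5% CO2. One hour before the end, CellTiter-Fluor was added and fluorescence recorded.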

[5] = qHTS assay to identify small molecule antagonists of the sonic hedgehog signaling (Shh) pathway - cell viability counter screen (AID 1259367); settings: NIH/3T3 Gli1-Luc viability, CellTiter-Fluor, 24 h; series mostly up to 92.4 µM; also: nearly all actives have a fitted effect of over 55% in size; also: potency is read from the fitted curve at half-maximal effect
Procedure, shortened: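 Cytotoxicity was assessed in parallel with Shh reporter activity by measuring live-cell protease fluorescence (CellTiter-Fluor) in NIH/3T3 cells stably carrying Gli1-Luc, treated with compound under conditioned medium stimulation for 23 hr plus 1 hr reagent incubation.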

[6] = qHTS assay to identify small molecule agonists of the sonic hedgehog signaling (Shh) pathway (AID 1259368; calls by dose curve;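 also: NIH/3T3-derived 3T3Gli1-Luc cells carrying a stable Gli1-driven firefly luciferase reporter; nearly all actives have a fitted effect of over 15% in size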); settings: NIH/3T3 Gli1-Luc reporter, luciferase, 24 h; series mostly up to 92.4 µM
Procedure, shortened: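 Quantitative high-throughput format using a Gli1-driven firefly luciferase reporter line derived from NIH/3T3 cells. After a 24 hr compound treatment at 37 C and 5% CO2, luminescence reported Gli1 response element activity.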

[7] = qHTS assay to identify small molecule antagonists of the sonic hedgehog signaling (Shh) pathway (AID 1259369; calls by dose curve; also: nearly all actives have a fitted effect of over 45% in size; also: potency is read from the fitted curve at half-maximal effect); settings: NIH/3T3 Gli1-Luc reporter, Shh antagonist, luminescence 24 h; series mostly up to 92.4 µM
Procedure, shortened: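 Stable Gli1-Luc reporter NIH/3T3 clone; quantitative HTS in stimulated mode with conditioned medium. Luminescence measured after 24hr compound treatment at 37 C.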

[8] = biological target: Estrogen receptor beta (Homo sapiens) (UniProt Q92731); assay: qHTS assay to identify small molecule agonists of the estrogen receptor beta (ER-beta) signaling pathway (AID 1259377; active = well fitted activation curve with a large enough effect in the signal ratio in the repeat runs, not every such curve was filed as active; the % refers to the signal ratio); settings: ER-beta-UAS-bla HEK293T, beta-lactamase FRET ratio, 16 h; series mostly up to 92.4 µM
Sequence of Estrogen receptor beta (Homo sapiens) (Q92731 whole entry, looked up): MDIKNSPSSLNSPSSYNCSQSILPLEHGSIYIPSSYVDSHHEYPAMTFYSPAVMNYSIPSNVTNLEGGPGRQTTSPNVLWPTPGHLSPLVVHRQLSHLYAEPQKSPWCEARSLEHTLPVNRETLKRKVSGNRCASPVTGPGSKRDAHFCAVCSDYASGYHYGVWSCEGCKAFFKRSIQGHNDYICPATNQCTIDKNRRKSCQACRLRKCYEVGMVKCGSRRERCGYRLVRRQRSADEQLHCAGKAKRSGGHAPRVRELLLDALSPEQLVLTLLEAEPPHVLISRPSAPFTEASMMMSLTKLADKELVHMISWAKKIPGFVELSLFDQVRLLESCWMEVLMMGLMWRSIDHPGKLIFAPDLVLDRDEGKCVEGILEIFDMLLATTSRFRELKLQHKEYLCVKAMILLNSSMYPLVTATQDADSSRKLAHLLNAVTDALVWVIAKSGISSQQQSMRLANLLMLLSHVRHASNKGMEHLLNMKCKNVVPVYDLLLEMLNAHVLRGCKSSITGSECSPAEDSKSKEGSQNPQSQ
Procedure, shortened: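 qHTS in ER-beta-UAS-bla HEK293T cells: 6 hr settling, then 16 hr compound at 37C, then LiveBLAzer substrate 2 h at RT before fluorescence reading.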

[9] = qHTS assay to identify small molecule agonists of the androgen receptor (AR) signaling pathway in the presence of an antagonist - cell viability counter screen (AID 1259379); settings: MDA-kb2 viability, CellTiter-Fluor, 16 h; series mostly up to 92.4 µM; also: nearly all actives have a fitted effect of over 25% in size; also: potency is read from the fitted curve at half-maximal effect
Procedure, shortened: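 Nilutamide-containing (3.0uM final) MDA-kb2 cultures, 3,000 cells/well, were treated with compounds across 15 concentrations. After 16 hr at 37C with no CO2, cell viability was determined by CellTiter-Fluor fluorescence in the luciferase assay wells.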

[10] = qHTS assay to identify small molecule agonists of the estrogen receptor beta (ER-beta) signaling pathway - cell viability counter screen (AID 1259380); settings: ER-beta-bla HEK293T viability, CellTiter-Glo luminescence, 16 h; series mostly up to 92.4 µM; also: nearly all actives have a fitted effect of over 30% in size; also: potency is read from the fitted curve at half-maximal effect
Procedure, shortened: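 Steps: plate ER-beta-UAS-bla HEK293T cells, rest 6 hr; add compounds in DMSO; incubate 16 hr at 37C, 5% CO2; add FRET substrate 2 hr; add CellTiter-Glo, wait 30 min at room temperature; read luminescence.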

[11] = qHTS assay to identify small molecule antagonists of the estrogen receptor beta (ER-beta) signaling pathway - cell viability counter screen (AID 1259382); settings: ER-beta-UAS-bla HEK293T viability, CellTiter-Glo luminescence, 16 h; series mostly up to 92.4 µM; also: nearly all actives have a fitted effect of over 55% in size; also: potency is read from the fitted curve at half-maximal effect
Procedure, shortened: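 Viability is scored by CellTiter-Glo luminescence (30 min, room temperature) in ER-beta-UAS-bla HEK293T wells already read for reporter fluorescence. Compound exposure lasts 16 hr at 37C alongside 1nM 17-beta-estradiol in charcoal-stripped serum medium.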

[12] = qHTS assay to identify small molecule agonists or antagonists of the thyroid stimulating hormone receptor (TSHR) signaling pathway - wild type cell line counter screen (AID 1259384; calls by dose curve); settings: HEK293 wild type, cAMP HTRF counter-screen; series mostly up to 92.4 µM
Procedure, shortened: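 Wild-type HEK293 cells were plated 18 h at 37 C/5% CO2, pin-dosed with compound plus Ro20-1724 medium, held 30 min at room temperature, then given cAMP-d2 and anti-cAMP-cryptate; fluorescence was read after 1 h. Fifteen concentrations, triplicate.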

[13] = biological target: Thyrotropin receptor (Homo sapiens) (UniProt P16473); assay: qHTS assay to identify small molecule antagonists of the thyroid stimulating hormone receptor (TSHR) signaling pathway (AID 1259385; calls by dose curve; also: nearly all actives have a fitted effect of over 20% in size); settings: TSHR-HEK293 cAMP HTRF, TSH-stimulated antagonist mode; series mostly up to 92.4 µM
Sequence of Thyrotropin receptor (Homo sapiens) (P16473 whole entry, looked up): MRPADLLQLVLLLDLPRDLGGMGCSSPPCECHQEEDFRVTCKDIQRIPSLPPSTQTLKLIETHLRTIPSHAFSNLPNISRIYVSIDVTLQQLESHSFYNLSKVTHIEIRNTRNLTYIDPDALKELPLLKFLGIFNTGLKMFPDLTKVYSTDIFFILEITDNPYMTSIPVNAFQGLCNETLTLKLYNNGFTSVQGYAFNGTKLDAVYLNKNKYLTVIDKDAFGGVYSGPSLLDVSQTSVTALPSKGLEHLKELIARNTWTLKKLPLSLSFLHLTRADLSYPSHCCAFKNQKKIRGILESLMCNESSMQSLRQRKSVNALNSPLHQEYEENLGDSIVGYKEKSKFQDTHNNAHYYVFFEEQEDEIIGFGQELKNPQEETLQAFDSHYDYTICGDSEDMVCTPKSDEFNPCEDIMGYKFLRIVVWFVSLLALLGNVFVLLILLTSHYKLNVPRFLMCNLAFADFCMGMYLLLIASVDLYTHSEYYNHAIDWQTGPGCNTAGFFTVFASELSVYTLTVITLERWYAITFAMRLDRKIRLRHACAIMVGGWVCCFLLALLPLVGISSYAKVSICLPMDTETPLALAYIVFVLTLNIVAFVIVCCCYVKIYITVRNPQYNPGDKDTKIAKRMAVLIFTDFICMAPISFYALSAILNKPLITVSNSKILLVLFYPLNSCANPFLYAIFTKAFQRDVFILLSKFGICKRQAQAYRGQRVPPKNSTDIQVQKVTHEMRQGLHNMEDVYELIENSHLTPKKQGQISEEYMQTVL
Procedure, shortened: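 TSHR-HEK293 cells were plated and held 18 h at 37C/5% CO2, then given compound plus Ro20-1724 and stimulated with TSH at 1.5 ng/mL final. After 30 min at room temperature, cAMP was detected with cAMP-d2/anti-cAMP-cryptate (1 h) by fluorescence.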

[14] = qHTS assay to identify small molecule HDAC inhibitors - cell viability counter screen (AID 1259365); settings: HCT-116 viability, CellTiter-Glo ATP luminescence, 2 h; series mostly up to 92.4 µM; also: nearly all actives have a fitted effect of over 50% in size; also: potency is read from the fitted curve at half-maximal effect
Procedure, shortened: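 HCT-116 wild-type, overnight attachment; 2hr drug exposure, 37C; CellTiter-Glo luminescent ATP readout after 30min RT.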

[15] = biological target: Estrogen receptor (Homo sapiens) (UniProt P03372); assay: qHTS assay to identify small molecule agonists of the estrogen receptor alpha (ER-alpha) signaling pathway in the presence of an antagonist (AID 1259383; calls by dose curve; also: nearly all actives have a fitted effect of over 15% in size; also: potency is read from the fitted curve at half-maximal effect; as to activation: top concentration of the series differs between compounds); settings: VM7Luc4E2 cells, ERE-luciferase, +ICI-182,780, 22 h; series mostly up to 92.4 µM
Sequence of Estrogen receptor (Homo sapiens) (P03372 whole entry, looked up): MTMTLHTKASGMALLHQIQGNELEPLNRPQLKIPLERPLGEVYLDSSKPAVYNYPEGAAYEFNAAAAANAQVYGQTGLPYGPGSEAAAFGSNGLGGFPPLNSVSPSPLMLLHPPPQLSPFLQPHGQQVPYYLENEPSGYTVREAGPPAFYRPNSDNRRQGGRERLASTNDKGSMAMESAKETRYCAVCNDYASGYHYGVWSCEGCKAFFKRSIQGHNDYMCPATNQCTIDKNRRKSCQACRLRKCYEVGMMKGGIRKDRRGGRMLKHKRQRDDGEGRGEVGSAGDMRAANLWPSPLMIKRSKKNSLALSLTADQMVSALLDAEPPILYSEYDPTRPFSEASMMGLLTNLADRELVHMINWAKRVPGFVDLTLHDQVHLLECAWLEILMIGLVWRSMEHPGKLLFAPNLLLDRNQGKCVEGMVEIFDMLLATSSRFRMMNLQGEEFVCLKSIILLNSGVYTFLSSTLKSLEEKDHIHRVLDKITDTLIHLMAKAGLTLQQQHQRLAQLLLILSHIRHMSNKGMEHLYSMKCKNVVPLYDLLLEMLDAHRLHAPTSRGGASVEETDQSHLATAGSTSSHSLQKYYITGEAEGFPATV
Procedure, shortened: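 Readout was ERE-driven luciferase luminescence in VM7Luc4E2 cells, which express full-length ER-alpha endogenously. Compounds were tested at 15 concentrations for 22hr alongside 10.0nM ICI-182,780 (final concentration).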

[16] = biological target: Estrogen receptor beta (Homo sapiens) (UniProt Q92731); assay: qHTS assay to identify small molecule antagonists of the estrogen receptor beta (ER-beta) signaling pathway (AID 1259378; active = well fitted inhibition curve with a large enough effect in the signal ratio in the repeat runs, not every such curve was filed as active; the % refers to the signal ratio; also: potency is read from the fitted curve at half-maximal effect); settings: ER-beta-UAS-bla HEK293T, beta-lactamase FRET ratio, 16 h; series mostly up to 92.4 µM
Procedure, shortened: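 ER-beta-UAS-bla HEK293T (GripTite) cells in 2% charcoal-stripped FBS medium were preincubated 6 hr at 37C, dosed with compound, then stimulated with 1 nM E2 (final) for 16 hr; beta-lactamase reporter read by B/G FRET fluorescence after 2 hr substrate loading.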

SMILES	Potency [1]	Potency [2]	Potency [3]	Potency [4]	Potency [5]	Potency [6]	Potency [7]	Potency [8]	Potency [9]	Potency [10]	Potency [11]	Potency [12]	Potency [13]	Potency [14]	Potency [15]	Potency [16]
CS(=O)(=O)NC(=O)c1cc(Oc2ccc(C(F)(F)F)cc2Cl)ccc1[N+](=O)[O-]	inactive	inactive	inactive	inactive	inactive	inactive	inactive	inactive	inactive	inactive	inactive	inactive	inactive			
Cl	inactive	inactive	inactive	inactive	inactive	inactive	inactive		inactive	inactive	inactive					
O=S(=O)(O)C(F)(F)C(F)(F)C(F)(F)C(F)(F)C(F)(F)C(F)(F)C(F)(F)C(F)(F)F	inactive	inactive	inactive	inactive	inactive	inactive			inactive	51.9 µM (active) and 48.6 µM (active)	46.2 µM (active) and inactive	inactive	inactive	inactive		
CCOP(=S)(OCC)SCn1c(=O)oc2cc(Cl)ccc21	inactive	inactive	inactive	inactive	inactive	inactive		inactive	inactive	inactive	inactive	inactive		inactive	inactive	
C[N+](C)(C)C	inactive	inactive	inactive	inactive	inactive	inactive			inactive	inactive	inactive	inactive	inactive			
CC(C)(c1ccccc1)c1ccc(O)c(C(C)(C)c2ccccc2)c1	61.1 µM (active)		inactive	60.6 µM (active) and 54.5 µM (active)	60.6 µM (active) and 43.3 µM (active)	inactive				21.5 µM (active) and 30.6 µM (active)	24.1 µM (active) and 30.6 µM (active)	inactive	inactive			
CCCCCCCCCCCCCl	inactive	inactive	inactive	inactive	inactive	inactive	inactive	inactive	inactive	inactive	inactive		inactive			inactive
N#CCCCCC#N	inactive	inactive	inactive	inactive	inactive	inactive			inactive	inactive	inactive	inactive	inactive			
CC(C)(c1ccccc1)c1ccc(O)cc1	inactive	inactive	inactive	60.6 µM (active)		inactive			inactive	60.6 µM (active)	68 µM (active)		inactive	inactive	15.2 µM (active) and 15.4 µM (active)	4.82 µM (active) and 7.7 µM (active)
[Cl-].[Cl-].[Cl-].[Fe+3]	inactive	inactive	inactive	inactive	inactive	inactive			inactive	inactive	inactive					
Clc1ccccc1-c1nnc(-c2ccccc2Cl)nn1	inactive	inactive	9.6 µM (active) and 4.31 µM (active)	inactive	inactive		inactive	inactive	inactive	inactive	inactive	inactive	inactive			inactive
Cn1c(-c2ccccc2)cc(-c2ccccc2)[n+]1C	inactive		inactive	inactive	inactive	inactive	306 nM (active) and inactive	inactive	24.3 µM (active) and 19.3 µM (active)	inactive	inactive		inactive	inactive		inactive
O=[N+]([O-])c1ccc(Nc2ccccc2)cc1		inactive	inactive		48.9 µM (active)	inactive	17.2 µM (active)	inactive	30.9 µM (active) and 30.6 µM (active)	inactive	inactive	inactive	inactive	inactive		
CCC[CH2][Sn]([Cl])([Cl])[CH2]CCC	1.74 µM (active) and 2.43 µM (active)	874 nM (active) and 611 nM (active)	inactive	276 nM (active) and 433 nM (active)	552 nM (active) and 770 nM (active)	inactive	196 nM (active) and 243 nM (active)	inactive	552 nM (active) and 1.09 µM (active)	981 nM (active) and 1.54 µM (active)	1.39 µM (active) and 1.54 µM (active)					
O=C(O)CF	inactive	inactive	inactive	inactive	inactive	inactive		inactive	inactive	inactive	inactive	inactive	inactive			inactive
O=C1C(Cl)=C(Cl)C(=O)c2ccccc21	24.4 µM (active)	43.4 µM (active)		4.34 µM (active)	4.87 µM (active)	inactive			48.7 µM (active) and 54.5 µM (active)	27.4 µM (active) and 27.3 µM (active)	19.4 µM (active) and 30.6 µM (active)			61.3 µM (active) and 38.6 µM (active)	inactive	
CNC(=S)S	inactive	inactive	inactive	inactive	inactive	inactive			inactive	inactive	inactive	inactive	inactive	inactive		
Cc1ccc([N+](=O)[O-])cc1	inactive	inactive	inactive	inactive	inactive	inactive	inactive	inactive	inactive	inactive	inactive		inactive		inactive	inactive
Nc1ncn[nH]1	inactive	inactive	inactive	inactive	inactive	inactive		inactive	inactive	inactive	inactive		inactive	inactive		inactive
